Most compounds without a hit are left out; they make up all but 2.5% or so of the library.
Cruzain Triton: qHTS Assay for Promiscuous and Specific Inhibitors of Cruzain (with detergent); purified cruzain, Z-FR-AMC fluorescence, 0.01% Triton; hit rate 0.43% among 200,000; Potency, µM, actives largely listed as inhibitors; further: nearly all actives have a fitted effect of over 40% in size
Target sequence (P25779 123-467 limits assumed): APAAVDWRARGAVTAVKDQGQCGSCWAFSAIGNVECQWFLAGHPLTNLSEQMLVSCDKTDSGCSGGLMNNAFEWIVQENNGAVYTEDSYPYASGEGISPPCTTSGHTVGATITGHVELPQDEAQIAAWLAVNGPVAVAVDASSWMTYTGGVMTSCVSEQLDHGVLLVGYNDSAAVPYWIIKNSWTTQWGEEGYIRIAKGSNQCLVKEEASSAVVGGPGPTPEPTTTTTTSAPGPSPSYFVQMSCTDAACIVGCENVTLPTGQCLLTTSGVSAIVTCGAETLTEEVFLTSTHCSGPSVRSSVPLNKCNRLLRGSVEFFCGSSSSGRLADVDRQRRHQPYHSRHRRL
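Cruzain (1.5 nM) preincubated 15 min at RT with compound in 100 mM sodium acetate pH 5.5, 5 mM DTT, 0.01% Triton X-100. Reaction started with 2 uM Z-FR-AMC; AMC fluorescence (ex 360/em 450 nm) change over 60 s gave rate.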
Cruzain inh noDet: qHTS Assay for Promiscuous and Specific Inhibitors of Cruzain (without detergent). Cruzipain (Trypanosoma cruzi), P25779. purified cruzain, Z-FR-AMC fluorescence, no detergent. Potency, µM, hits mostly inhibitors. hit rate 2.3% among 200,000; further: nearly all actives have a fitted effect of over 40% in size
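Purified cruzain at 1.5 nM, pre-incubated 15 min with compound at room temperature in 100 mM sodium acetate pH 5.5, 5 mM DTT, 0.00005% Triton X-100. Reaction started with 2 uM Z-FR-AMC; AMC fluorescence increase over 60 s gives rate.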
Hits are given with their value; n = inactive; u = inconclusive. The call rests on the fitted dose curve; in most records, active means well fitted curve in the direction sought with a large enough effect; inconclusive means small, poorly fitted or top-dose-only effect, or another doubt; inactive means no such curve, though single readings can be large; an effect the other way counts as inactive or inconclusive.

SMILES	Cruzain Triton	Cruzain inh noDet
CCOC(=O)c1cc(-c2ccccc2)sc1NC(=O)CN1C(=O)NC(CC)(c2ccccc2)C1=O (stereo not given)	n	10µM
COc1ccc(C(=O)c2c(N)c(-c3nc(-c4ccc5c(c4)OCO5)cs3)c3ccccn23)cc1	n	u
Nc1c(C(=O)NCCCc2ccccc2)c2nc3ccccc3nc2n1Cc1cccs1	n	6.3µM
Cc1oc(-c2ccccc2)nc1CNC(=O)NC1CCCCC1	n	n
Cc1sc(NC(=S)NC(=O)c2cccs2)nc1-c1ccc(C(C)C)cc1	n	10µM
COc1ccc(NC(=O)CSc2nc(-c3cc(OC)c(OC)c(OC)c3)[nH]c2-c2ccc(F)cc2)cc1	n	u
O=c1oc2ccccc2cc1-c1nc(-c2cccs2)no1	n	n
Cc1cn2c(=O)c(S(=O)(=O)Nc3ccc(F)cc3F)c(C)nc2s1	n	n
O=C(CSc1nncn1-c1ccccc1)Nc1cc(Cl)cc(Cl)c1	n	25µM
COc1ccccc1-n1c(SCC(=O)c2ccc(O)cc2O)nc2cc([N+](=O)[O-])ccc21	n	13µM
CC1CCN(c2ccc(/C=C(\C#N)c3nn(-c4ccccc4)c(N)c3C#N)cc2[N+](=O)[O-])CC1	n	n
CCOc1ccc(CC(=O)NCc2ccc3c(c2)CCN3C(=O)c2ccc(F)cc2)cc1OCC	n	u
CC1CCCN(c2ccc(/C=C(\C#N)c3nn(-c4ccccc4)c(N)c3C#N)cc2[N+](=O)[O-])C1 (stereo not given)	n	n
O=C(NC(=S)NCc1ccc(-c2nc3ccccc3s2)cc1)c1ccco1	n	u
COc1cc(/C=C2\SC(=S)N(Nc3ncc(C(F)(F)F)cc3Cl)C2=O)ccc1O	n	u
Cc1ccc(N=C2NC(=O)/C(=C\c3cccs3)S2)cc1C	n	25µM
COCCn1c(C)cc(O)c(C(c2ccc(F)cc2)N2CCC(C)CC2)c1=O (stereo not given)	n	n
Cc1ccc(N=Cc2c(O)n(-c3ccc4c(c3)OCO4)c(=O)c3ccccc23)cc1	n	3.2µM
CCOc1ccc(C2=C(C=Nc3c(C)n(C)n(-c4ccccc4)c3=O)C(c3ccc(F)cc3)c3ccccc3O2)cc1 (stereo not given)	n	3.2µM
CC(=O)Nc1c(C)nn(-c2ccccc2)c1N1CCC(C(=O)NCc2ccccc2Cl)CC1	28µM	n
Cc1nnc(SCc2nc3ccccc3s2)n1-c1ccccc1	n	20µM
O=C(NC1CC(=O)N(c2cccc(F)c2)C1)c1ccc(S(=O)(=O)N2CCOCC2)cc1 (stereo not given)	n	n
CCOC(=O)CC(NC(=O)c1cc2cc(OC)ccc2oc1=O)c1ccc(OC)cc1 (stereo not given)	n	n
CCn1c2ccccc2c2cc(NC(=O)c3cc(OC)cc(OC)c3)ccc21	n	u
Cc1cc(C(=O)NCC(=O)OC(C(=O)Nc2cc(C(F)(F)F)ccc2Cl)c2ccccc2)ccc1[N+](=O)[O-] (stereo not given)	4.5µM	32µM
SMILES	Cruzain Triton	Cruzain inh noDet
CCCCOC(=O)Cn1c(=O)c2c(nc3n2CCCCN3c2ccc(C)cc2)n(C)c1=O	25.1µM	n
CCC12CN3CC(C)(CN(C1)C3c1c(C)n(C)c3ccccc13)C2=O (stereo not given)	n	n
CCCN(CCC)CCNC(=O)C1CCCN(S(=O)(=O)c2cccc3nsnc23)C1 (stereo not given)	n	n
CCOC(=O)Cc1csc(N/N=C/c2ccccc2)n1	n	n
Cc1ccc(CCNC(=O)c2ccc3c(Cl)c4c(nc3c2)CCCC4)cc1	n	n
Cc1ccccc1Cn1c(=O)n(Cc2ccco2)c(=O)c2sc3ccccc3c21	n	u
COc1cc2c(cc1NC(=O)COc1cc(C)cc(C)c1)oc1ccccc12	n	n
COc1ccc(-c2csc(-c3c(N)c(C(=O)c4ccccc4)n4ccccc34)n2)cc1OC	n	n
O=C(CCCn1c(=O)c2cccn2c2ccc(F)cc21)NCCc1ccccc1	n	n
Cc1ccccc1CN1c2ccccc2-c2nc(SCC(=O)NCc3ccccc3)ncc2S1(=O)=O	n	n
COc1ccccc1/C=C/C=N/n1c(-c2ccc(C)cc2)n[nH]c1=S	n	10µM
O=C(Nc1ccccc1)Nc1nnc(/C=C/c2ccccc2Cl)s1	n	25µM
Cc1ccc(NC(=O)CCS(=O)(=O)c2ccc(Br)s2)c(Br)c1	n	n
COc1ccc(NC(=O)c2ccc3nc(-c4ccccc4)c(-c4ccccc4)nc3c2)c(OC)c1	n	n
CCOC(=O)N1CCN(C(=O)c2ccc3c(=O)n(CCC4=CCCCC4)c(=S)[nH]c3c2)CC1	n	u
Cc1c(Cl)cccc1-n1ncc(C(=O)NCc2cccs2)c1C1CCN(C(=O)OC(C)(C)C)CC1	n	n
COc1cc2c(cc1NC(=O)C(C)Sc1cccc[n+]1[O-])oc1ccccc12 (stereo not given)	n	u
N/C(=N\c1nc(CSc2ccc(Cl)cc2)cc(=O)[nH]1)Nc1cccc2ccccc12	n	10µM
CC1CCN(S(=O)(=O)c2cn(CC(=O)Nc3cccc(C(F)(F)F)c3)c(=O)c3ccccc23)CC1	n	u
O=C(Cn1c(=O)n(Cc2ccc(C(=O)NCc3ccccc3Cl)cc2)c(=O)c2ccccc21)Nc1ccc(F)c(Cl)c1	n	7.9µM
CC(C)n1nc(C(=O)Nc2nc3ccc(S(C)(=O)=O)cc3s2)c2ccccc2c1=O	n	n
Cc1cccc(Oc2coc3cc(OC(=O)c4cc5ccccc5oc4=O)ccc3c2=O)c1	n	5µM
COc1ccccc1-c1noc(-c2ccc(NCCc3ccccc3)c([N+](=O)[O-])c2)n1	n	n
COCCNc1nc2c(S(=O)(=O)c3ccccc3)nnn2c2ccc(Cl)cc12	n	n
CC1=C(C(=O)Nc2cc(Cl)ccc2C)C(c2cccs2)n2ncnc2N1 (stereo not given)	n	n
SMILES	Cruzain Triton	Cruzain inh noDet
O=C(CC(C(=O)O)c1ccccc1)Nc1cccc2ccccc12 (stereo not given)	n	n
COC(=O)c1sc(-c2ccccc2)cc1NC(=O)c1ccc(OC)cc1	n	u
Cc1ccc2oc(-c3cccc(NC(=S)NC(=O)/C=C/c4ccco4)c3)nc2c1	n	4µM
CC1CCc2c(sc(NC(=O)CSc3nc4c(c(C(F)(F)F)n3)CCc3ccccc3-4)c2C(N)=O)C1 (stereo not given)	n	10µM
O=C(Nc1nc(-c2ccccc2)c(C(=O)c2ccccc2)s1)c1ccc(S(=O)(=O)N2CCCC2)cc1	n	25µM
COc1ccc(NCc2cc3ccc(OC)cc3n(CC(=O)Nc3cccc(OC)c3)c2=O)cc1	n	u
CCOc1ccc(C(=O)COC(C)=O)cc1	n	n
Cc1ccc(C)c(SCC(=O)OCC(=O)Nc2ncc(C(F)(F)F)cc2Cl)c1	u	n
COc1cc2c(cc1NC(=O)C(C)Sc1nc3ccccc3n1C)oc1ccccc12 (stereo not given)	n	25µM
Cc1ccc(-c2nnc(Nc3cccc(Br)c3)c3ccccc23)cc1S(=O)(=O)N1CCN(C)CC1	n	n
CCc1ccc2oc(-c3cc(N=Cc4cccc(OC)c4O)ccc3O)nc2c1	n	16µM
Cc1ccc2onc(CNC(=O)Nc3cc(F)ccc3F)c2c1	n	n

Screens (PubChem)
